Screening data: PubChem, several laboratories
sEH activator: activators of human soluble epoxide hydrolase; actives 0.04% (n = 91,000); AID 717; activation, % at 2 µM; P34913; purified human sEH enzymatic activity, activator screen; in the data active = activation above about 37%
sEH inhibitor: inhibitors of human soluble epoxide hydrolase; P34913; recombinant human sEH enzymatic activity assay; inhibition, % at 2 µM; actives 0.34% (n = 91,000); AID 707; in the data active = inhibition above about 80%
CYP2C19 act: increases human CYP2C19 enzyme activity; P33261; recombinant CYP2C19, luciferin-H EGE luminescence; active compounds read high; 0 = fully inhibited enzyme, 1 = untreated enzyme; activation factor at 5 µM; 96,000 tested, under 10 active; AID 1025;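 active = activation factor of at least 2 at 5 µM in the primary screen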;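 also: 0 = wells with 2.5 mM tranylcypromine and 1 = vehicle-only wells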
CYP2C9 inh: blocks human cytochrome P450 2C9; CYP2C9 Supersomes, luciferin-H conversion, luminescence; inhibition, % at 5 µM; actives 20% (n = 96,000); AID 777;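 active = blocking of liver enzyme CYP2C9 beyond about 50% at 5 µM, limit read from the data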
Target sequence (P11712 whole entry, looked up): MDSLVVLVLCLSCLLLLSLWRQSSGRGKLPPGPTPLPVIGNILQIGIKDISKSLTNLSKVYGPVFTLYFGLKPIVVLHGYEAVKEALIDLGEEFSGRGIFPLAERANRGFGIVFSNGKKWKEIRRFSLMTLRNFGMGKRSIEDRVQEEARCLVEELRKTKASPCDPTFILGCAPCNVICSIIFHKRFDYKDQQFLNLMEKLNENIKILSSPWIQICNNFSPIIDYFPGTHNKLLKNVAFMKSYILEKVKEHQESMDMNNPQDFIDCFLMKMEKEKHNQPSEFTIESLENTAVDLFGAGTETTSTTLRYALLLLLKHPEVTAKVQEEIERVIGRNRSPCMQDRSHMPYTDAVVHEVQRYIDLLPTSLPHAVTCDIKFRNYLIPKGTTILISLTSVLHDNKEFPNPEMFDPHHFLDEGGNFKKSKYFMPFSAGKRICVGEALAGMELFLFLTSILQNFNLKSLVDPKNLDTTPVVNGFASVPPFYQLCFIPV
CYP2C19 inh: human CYP2C19 inhibition; inhibition, % at 5 µM; AID 778; actives 21% (n = 96,000); P33261; CYP2C19 Supersomes, luciferin-H EGE luminescence, 30 min;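 active = CYP2C19 inhibition above a set limit at 5 µM in the primary screen, cut at about 50% in these data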;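 also: plate controls were negative control wells for no effect and 2.5 mM tranylcypromine positive control for full effect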
CYP2C9 activ: activators of human CYP2C9 | P11712 | recombinant CYP2C9, luciferin-H conversion, luminescence; active compounds read high; factor 1 = untreated enzyme, 0 = blocked | activation factor at 5 µM | actives 1.4% (n = 96,000) | AID 1024;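 active = activation factor of 2 or more for CYP2C9 at a 5 µM dose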;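 also: 0 = sulfaphenazole-blocked wells and 1 = vehicle-only wells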
Numbers without * were called inactive; nt = no result given. Only some compounds are listed: those with a hit (about 27% of all), similar ones and a draw of the others.

SMILES | sEH activator | sEH inhibitor | CYP2C19 act | CYP2C9 inh | CYP2C19 inh | CYP2C9 activ
Cc1nc([N+](=O)[O-])c(Br)n1CC(=O)c1ccc2ccccc2c1 | -5 | 2 | 0.5 | 76* | 54* | 0.2
Cn1c(SCc2ccccc2Cl)nnc1-c1cnccn1 | -2 | 4 | 0.2 | 9 | 77* | 0.9
CCOC(=O)C1CCN(S(=O)(=O)c2cnc[nH]2)CC1 | nt | nt | 0.4 | 98* | 58* | 0
CCc1cc(=O)oc2cc(C)cc(O)c12 | nt | nt | 0.8 | -166 | 21 | 2.7*
Cn1c2ccccc2c2c(C(=O)NCCCN3CCCC3=O)cn(C3CCCCC3)c(=O)c21 | 10 | -8 | 0.7 | 55* | 33 | 0.5
COC(=O)c1ccc(COc2cc(O)c3c(c2)OC(C)(C)CC3=O)cc1 | 0 | 2 | 0.5 | 23 | 51* | 0.8
CCn1c(SCC(=O)c2ccc(Cl)cc2)nnc1C(C)C | 4 | -7 | 0.2 | -16 | 77* | 1.2
CN(NC(N)=O)c1ncc(C(F)(F)F)cc1Cl | -14 | 13 | 0.9 | 0 | 5 | 1
Cc1ccc(Nc2nc(N)nc(CN3CCN(Cc4ccc5c(c4)OCO5)CC3)n2)cc1Cl | 9 | -10 | 0.4 | 74* | 60* | 0.3
CC1CCN(C(=O)N2c3ccccc3Sc3ccccc32)CC1 | 14 | -17 | 0.8 | -1 | 15 | 1
CCCc1cc(=O)oc2cc3oc(C)c(C)c3cc12 | nt | nt | 0.3 | 36 | 72* | 0.6
COC(=O)N/N=C(\C)c1ccc(Br)cc1 | 1 | -1 | 1 | -2 | -2 | 1
CC1CCN(S(=O)(=O)c2cccc(-c3csc(-c4cccnc4)n3)c2)CC1 | 0 | 0 | 0.1 | 79* | 85* | 0.2
COc1ccc(CCNC(=O)C2CCN(S(=O)(=O)c3cc(OC)ccc3OC)CC2)cc1 | -20 | 20 | 0.7 | -50 | 34 | 1.5
Cc1oc(=O)c(NC(=O)c2cccc(Cl)c2)cc1C(=O)c1ccccc1 | -14 | 17 | 0.8 | 6 | 25 | 0.9
O=C(NCCCN1CCCC1=O)c1cccnc1 | -17 | 18 | 0.9 | -14 | 6 | 1.1
COc1ccc(S(=O)(=O)N(CC(=O)NCc2ccco2)C2CCCCC2)cc1OC | nt | nt | 0.1 | 40 | 86* | 0.6
Cc1cc(C(=O)N/N=C/c2cc(Br)ccc2OC(=O)c2ccccc2)n[nH]1 | -4 | 4 | 0.8 | 61* | 23 | 0.4
O=C(CSc1nnnn1-c1cccc2c1CCCC2)N1CCCCC1 | -5 | 5 | nt | nt | nt | nt
Cc1nn(-c2nc3ccccc3n2Cc2ccccc2)c2c1C(=O)CC(C)(C)C2 | -6 | 7 | 0.5 | 66* | 53* | 0.3
O=[N+]([O-])c1cc(C(F)(F)F)ccc1Sc1nccn1Cc1ccccc1 | -8 | 10 | 0.6 | 47 | 45 | 0.5
CC(=O)Oc1ccccc1-c1nc(C)nc(N(C)C(C)=O)n1 | nt | nt | 0.6 | -17 | 38 | 1.2
CCCCNC(=O)Nc1cnn(CC)c1C(N)=O | 7 | -7 | 1 | -4 | -1 | 1
c1csc(C(c2nnnn2C2CCCC2)N2CCOCC2)c1 (stereo unspecified) | nt | nt | 1.1 | -13 | -8 | 1.1
COc1ccc(S(=O)(=O)NCc2csc(-c3cccnc3)n2)cc1 | 20 | -21 | 0.1 | 68* | 91* | 0.3
SMILES | sEH activator | sEH inhibitor | CYP2C19 act | CYP2C9 inh | CYP2C19 inh | CYP2C9 activ
COc1ccc(OCC(O)CN(C2CCCCC2)C2CCCCC2)cc1 (stereo unspecified) | 16 | -14 | 1 | 13 | -4 | 0.9
COC(=O)c1ccc(CS(=O)(=O)c2ccc(C)cc2)cc1 | 21 | -24 | 0.7 | 58* | 32 | 0.4
O=C(CSc1nccc(=O)[nH]1)Nc1ccc(S(=O)(=O)N2CCOCC2)cc1 | -6 | 10 | nt | nt | nt | nt
Cc1ccc(S(=O)(=O)N2CCC(C(=O)NCc3cccnc3)CC2)cc1 | -8 | 8 | 0.8 | 22 | 21 | 0.8
O=C(c1ccc(N2CCNCC2)cc1)c1cccnc1 | 16 | -16 | 1 | -12 | -5 | 1.1
COCCSc1nnc(-c2cnccn2)o1 | nt | nt | 1.1 | 17 | -5 | 0.8
O=C(C1CCN(S(=O)(=O)N2CCC3(CC2)OCCO3)CC1)N1CCc2ccccc2C1 | -10 | 11 | 0.2 | 41 | 76* | 0.6
Cc1cc(S(=O)(=O)N2CC(=O)N(CCc3ccccc3)C(=O)C2)ccc1F | -8 | 9 | 0.9 | 8 | 10 | 0.9
CCOn1c(-n2nc(C)cc2C)nc2ccccc2c1=O | 10 | -7 | 0.4 | 6 | 63* | 0.9
Cc1cc2c(cc(C(=O)N3CCC(C(=O)N4CCCC4)CC3)n2Cc2c(F)cccc2Cl)o1 | -4 | 2 | 0 | 78* | 96* | 0.2
COc1ccc(OC)c(C2C=C(c3ccc(C)c(C)c3)Nc3nnnn32)c1 (stereo unspecified) | nt | nt | 0 | 96* | 97* | 0
CCCNC(=O)CN(c1ccc(F)cc1)S(=O)(=O)c1ccc2c(c1)OCCO2 | 5 | -5 | 0.2 | 85* | 81* | 0.2
COc1ccc(CNC(=O)c2cc3c(s2)CS(=O)C3)cc1 (stereo unspecified) | -6 | 4 | 0.3 | 54* | 71* | 0.5
CCNc1nc2[nH]c(=O)c3c(c2s1)OC(N)=C(C#N)C3c1ccc(C)cc1 (stereo unspecified) | -3 | 3 | 1 | 13 | -2 | 0.9
O=C1C2CC=C(Cl)CC2C(=O)N1CN(Cc1ccco1)CN1C(=O)C2CC=C(Cl)CC2C1=O (stereo unspecified) | 10 | -11 | 0.8 | 33 | 24 | 0.7
Cn1c(/N=C/c2cccs2)nc2ccccc21 | 2 | -1 | 1 | -8 | 4 | 1.1
O=C(N1CCOCC1)N1CCC(n2nnc3ccccc32)CC1 | nt | nt | 0.9 | 38 | 6 | 0.6
Cc1ccc(N2CC(C(=O)N/N=C/c3cccc([N+](=O)[O-])c3)CC2=O)cc1 (stereo unspecified) | 3 | -1 | 0.7 | 36 | 25 | 0.6
O=C(/C=N/O)NCc1ccncc1 | 6 | -7 | 1 | 11 | -3 | 0.9
Cc1ccc(S(=O)(=O)Nc2cccc(C(=O)Nc3cc(C)ccn3)c2)cc1 | 3 | -1 | 0.7 | 31 | 28 | 0.7
COc1ccc(CCN=CC2=C(O)CCCC2=O)cc1OC | -2 | 2 | 1.1 | -12 | -10 | 1.1
O=C(CC(c1ccc(F)cc1)c1ccco1)N1CCOCC1 (stereo unspecified) | -1 | 4 | 0.3 | 2 | 74* | 1
COc1ccc(C2=CC(c3sccc3C)n3nnnc3N2)cc1 (stereo unspecified) | -17 | 18 | 0.2 | 91* | 82* | 0.1
COc1ccc(NS(=O)(=O)c2ccc(-n3nnc4ccccc43)c([N+](=O)[O-])c2)cc1 | -14 | 16 | 0.3 | 93* | 74* | 0.1
CCn1c2ccccc2c2cc(NC(=O)CSc3nnc(-c4ccc(OC)cc4)n3N)ccc21 | -4 | 3 | 0.8 | 24 | 18 | 0.8
